Laboratory results: PubChem BioAssay (NCATS)
Results filed as inconclusive are left out. Activity calls are given as the source filed them. Unless noted, the call rests on the fitted dose curve; in most records, active means well fitted curve in the direction sought with a large enough effect; inconclusive means small, poorly fitted or top-dose-only effect, or another doubt; inactive means no such curve, though single readings can be large; an effect the other way counts as inactive or inconclusive.

Experiments:
[1] = qHTS for differential inhibitors of proliferation of Plasmodium falciparum line 7G8 (AID 1815);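 further: parasite growth measured after three days of incubation; plate controls were vehicle wells for no effect and reference inhibitor wells for full effect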
[2] = qHTS for differential inhibitors of proliferation of Plasmodium falciparum line GB4 (AID 1816); conditions: Potency: Plasmodium falciparum GB4 proliferation inhibition;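 further: parasite growth measured after 72 h incubation; 0% = vehicle DMSO and -100% = reference inhibitor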
[3] = qHTS for differential inhibitors of proliferation of Plasmodium falciparum line 3D7 (AID 1876);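 further: parasite growth measured after three days of culture; 0% = vehicle wells and -100% = reference inhibitor wells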
[4] = qHTS for differential inhibitors of proliferation of Plasmodium falciparum line D10 (AID 1877);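 further: parasites grown with compound for 72 h before DNA staining; plate controls were vehicle wells for no effect and reference inhibitor wells for full effect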
[5] = qHTS for differential inhibitors of proliferation of Plasmodium falciparum line Dd2 (AID 1882); conditions: Potency: Plasmodium falciparum Dd2 proliferation inhibition;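 further: series mostly up to about 29 µM; plate controls were DMSO vehicle for no effect and 0.29 µM artemisinin for full effect; nearly all actives have a fitted effect of over 65% in size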
Method in brief: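 SYBR Green DNA fluorescence (ex 485, em 535 nm) after overnight lysis quantifies parasite growth; compound exposure lasted 72 h at 37 C on infected red cells at 2.5% hematocrit, 0.3% parasitemia (final). Artemisinin 0.29 uM and vehicle wells define normalization.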

[6] = qHTS for differential inhibitors of proliferation of Plasmodium falciparum line W2 (AID 1883); conditions: Potency: Plasmodium falciparum W2 proliferation inhibition;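 further: parasites grown with compound for 72 h before lysis and staining; 0% = vehicle wells and -100% = control inhibitor wells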
[7] = qHTS for differential inhibitors of proliferation of Plasmodium falciparum line HB3 (AID 1886); conditions: Potency: Plasmodium falciparum HB3 proliferation inhibition;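 further: parasites grown with compound for 72 h before SYBR Green readout; plate controls were vehicle for no effect and reference inhibitor for full effect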
[8] = qHTS Assay for Modulators of Human Peripheral Myelin Protein 22 (PMP22) Expression/Activity (AID 1967; active means well fitted curve in the direction sought with a large enough effect in the signal ratio; the % refers to the signal ratio;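 further: 0% = untreated cells and 100% end not stated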)
Method in brief: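 Engineered MSC80 cells, Pmp22-promoter green and EF-alpha red luciferase reporters; 24h compound treatment at 37 °C. Concentration-response fits on green, red and ratio signals, each overlap-corrected, with %Activity normalized to untreated wells.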

[9] = target: Ferritin light chain (Equus caballus) (UniProt P02791); assay: qHTS Validation Assay for Identification of Novel General Anesthetics (AID 2323); further: series mostly up to about 77 µM; on the % scale 0 is the no-effect control and ±100 the full control effect
Method in brief: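 Normalized fluorescence response, scaled between free 1-AMA and 1-AMA/apoferritin complex, fitted to a four-parameter Hill equation for concentration-effect values. Binding mix: 10 uM horse-spleen apoferritin, 50% saturated 1-AMA in PBS; read 380/535 nm after 10 min.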

[10] = target: ATP-dependent DNA helicase Q1 (Homo sapiens) (UniProt P46063); assay: qHTS Validation Assay for Inhibitors of RecQ-Like Dna Helicase 1 (RECQ1) (AID 2353);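 further: plate controls were DMSO vehicle for no effect and enzyme-free control for full effect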
Method in brief: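 RECQ1T1 50 nM; forked duplex (20 bp + 30-nt ss tails) 200 nM, ATP 2 mM final; pH 8.0, 2 mM MgCl2, 2.5 ug/ml poly(dI-dC); 15 min compound preincubation; discontinuous kinetic read over 2 h at RT.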

[11] = target: RecQ-like DNA helicase BLM (Homo sapiens) (UniProt P54132); assay: qHTS Validation Assay for Inhibitors of Bloom's syndrome helicase (BLM) (AID 2364);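 further: plate controls were DMSO vehicle for no effect and enzyme-free control for full effect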
Method in brief: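 50 nM BLM preincubated 15 min at room temperature with compound in pH 8.0 Tris buffer containing 2.5 ug/ml poly(dI-dC); started with 200 nM TAMRA/BHQ-2 forked duplex and 2 mM ATP (final). Unwinding read as TAMRA fluorescence increase, two reads 2 h apart.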

[12] = Validation screen for small molecules that induce DNA re-replication in MCF 10A normal breast cells (AID 463097); further: 0% is about no effect; nearly all actives have a fitted effect of over 60% in size
Method in brief: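 Following 48 hr compound incubation (37 C, 5% CO2), MCF 10A cells receive Hoechst for 40 min at 37 C. Nuclei are then scanned (excitation 405 nm, emission 500-530 nm) for total fluorescence intensity.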

[13] = Quantitative high throughput screen for delayed death inhibitors of the malarial parasite plastid, 96 hour incubation (AID 488745);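 further: luciferase-expressing P. falciparum in erythrocytes at 2% hematocrit and 0.1% parasitemia; series mostly up to about 29 µM; on the % scale 0 is the no-effect control and ±100 the full control effect; nearly all actives have a fitted effect of over 70% in size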
Method in brief: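 Readout is firefly luciferase luminescence from an integrated reporter in P. falciparum; lower signal marks inhibited growth. Cultures at 2% hematocrit and 0.1% parasitemia were treated with compound across two generations (96 h, 37 C, 5% CO2).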

[14] = target: M-phase phosphoprotein 8 (Homo sapiens) (UniProt Q99549); assay: qHTS Validation Assay for Inhibitors for MPP8 Chromodomain Interactions with Methylated Histone Tails (AID 488949);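 further: 50 nM MPP8 with 50 nM peptide preformed then compounds added for 30 min; AlphaScreen signal from MPP8 chromodomain bound to biotinylated H3K9me3 peptide; top concentration of the series differs between compounds; on the % scale 0 is the no-effect control and ±100 the full control effect; nearly all actives have a fitted effect of over 55% in size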
Method in brief: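 Chemiluminescent proximity assay: histidine-tag capture via nickel acceptor beads, biotin peptide via streptavidin donor beads. Protein and peptide each at 50 nM, pH 7.4, with 30 min incubations at room temperature for complex formation, compound exposure and bead binding.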

[15] = target: Transient receptor potential cation channel subfamily V member 1 (Homo sapiens) (UniProt Q8NER1); assay: HTS Assay for Compounds that Act as Enhancers of the Vanilloid Receptor 1 (AID 488979); further: 0% is about no effect
Method in brief: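 TRPV1 cells loaded with Fluo-8 calcium dye; compound added and Ca2+ signal (ex 480/em 520 nm) followed 3 min, then capsaicin at EC20 added and read 2 more min to detect enhancement.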

[16] = target: Thyrotropin receptor (Homo sapiens) (UniProt P16473); assay: qHTS Assay for Antagonists of the Thyroid Stimulating Hormone Receptor (AID 488980); further: series mostly up to about 58 µM; 0% is about no effect
Method in brief: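 Inhibition of TSH-stimulated cAMP accumulation was quantified by homogeneous time-resolved FRET in TSHR-transfected HEK293 cells. Agonist: TSH, 4 nM final (EC80).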

[17] = target: Thyrotropin-releasing hormone receptor (Homo sapiens) (UniProt P34981); assay: qHTS for Small Molecule Agonists and Allosteric Enhancers of Human TRH Receptor: Validation Screen for Agonists (AID 493127;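 active means calcium activation more than 3 SD above the typical response in the agonist read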;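 further: intracellular calcium rise by fluo-8 fluorescence before TRH EC20 addition; 0% is about no effect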); conditions: TRH receptor agonist cell assay; at 2 µM; hits give high values
Method in brief: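 Compounds are added by online pintool to dye-loaded TRHR cells while fluorescence is recorded every second. A rise in calcium signal during the agonist read marks activation; a later 10 nM TRH addition (EC20) serves the separate enhancer mode.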

[18] = target: Galactokinase (Homo sapiens) (UniProt P51570); assay: qHTS Validation Assay for Inhibitors of Human Galactokinase (GALK) (AID 493189); further: 0% is about no effect
Method in brief: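 Enzyme activity is inferred from ATP consumption: human GALK phosphorylates galactose (100 uM) using 35 uM ATP for 1 h at room temperature, and luciferase-based Kinase-Glo Plus reports unconsumed ATP.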

[19] = Validation screen for small molecules that induce DNA re-replication in SW480 colon adenocarcinoma cells (AID 504364); further: 0% is about no effect
Method in brief: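 Image-based qHTS: compounds were incubated with SW480 cells for 48 hr, nuclei stained with Hoechst, and per-nucleus fluorescence intensity scanned to flag cells with excess DNA content.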

[20] = target: DNA dC->dU-editing enzyme APOBEC-3G (Homo sapiens) (UniProt Q9HC16); assay: qHTS for inhibitors of Vif-A3G interactions: Validation (AID 588379); further: 0% is about no effect
Method in brief: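 Yellow fluorescence (Ex 488, Em 500-530) of Vif-coexpressing HeLa A3G-eYFP cells, scanned by Acumen cytometer, reports blocked A3G degradation. Cells plated at 700/well overnight at 37 deg C before compound addition, then a further overnight compound incubation at 37 deg C.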

[21] = target: Voltage-gated inwardly rectifying potassium channel KCNH2 (Homo sapiens) (UniProt Q12809); assay: qHTS Assay for Small Molecule Inhibitors of the Human hERG Channel Activity (AID 588834);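 further: top concentration of the series differs between compounds; on the % scale 0 is the no-effect control and ±100 the full control effect; lower thallium flux fluorescence means stronger hERG block; nearly all actives have a fitted effect of over 50% in size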
Method in brief: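 Homogeneous FluxOR thallium flux assay using hERG-expressing U2OS cells (BacMam). Compound treatment about 10 minutes preceded stimulation; reduced fluorescence taken as channel block.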

[22] = test system: Zika virus NS2B-NS3 protease; assay: Primary screen GU AMC qHTS for Zika virus inhibitors (AID 1347154);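 further: 0% = no-inhibitor control and -100% = no-enzyme control; nearly all actives have a fitted effect of over 70% in size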
Method in brief: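 Unlinked Zika NS2B hydrophilic domain–NS3 protease complex at 25 nM in 10 mM Tris-HCl pH 8.0, 0.01% Tween 20, with an AMC peptide substrate. Fluorescence change (340/450 nm) over 15 min at room temperature, normalized to controls, fitted to 4-parameter Hill.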

Sequence of Transient receptor potential cation channel subfamily V member 1 (Homo sapiens) (Q8NER1 whole entry, looked up): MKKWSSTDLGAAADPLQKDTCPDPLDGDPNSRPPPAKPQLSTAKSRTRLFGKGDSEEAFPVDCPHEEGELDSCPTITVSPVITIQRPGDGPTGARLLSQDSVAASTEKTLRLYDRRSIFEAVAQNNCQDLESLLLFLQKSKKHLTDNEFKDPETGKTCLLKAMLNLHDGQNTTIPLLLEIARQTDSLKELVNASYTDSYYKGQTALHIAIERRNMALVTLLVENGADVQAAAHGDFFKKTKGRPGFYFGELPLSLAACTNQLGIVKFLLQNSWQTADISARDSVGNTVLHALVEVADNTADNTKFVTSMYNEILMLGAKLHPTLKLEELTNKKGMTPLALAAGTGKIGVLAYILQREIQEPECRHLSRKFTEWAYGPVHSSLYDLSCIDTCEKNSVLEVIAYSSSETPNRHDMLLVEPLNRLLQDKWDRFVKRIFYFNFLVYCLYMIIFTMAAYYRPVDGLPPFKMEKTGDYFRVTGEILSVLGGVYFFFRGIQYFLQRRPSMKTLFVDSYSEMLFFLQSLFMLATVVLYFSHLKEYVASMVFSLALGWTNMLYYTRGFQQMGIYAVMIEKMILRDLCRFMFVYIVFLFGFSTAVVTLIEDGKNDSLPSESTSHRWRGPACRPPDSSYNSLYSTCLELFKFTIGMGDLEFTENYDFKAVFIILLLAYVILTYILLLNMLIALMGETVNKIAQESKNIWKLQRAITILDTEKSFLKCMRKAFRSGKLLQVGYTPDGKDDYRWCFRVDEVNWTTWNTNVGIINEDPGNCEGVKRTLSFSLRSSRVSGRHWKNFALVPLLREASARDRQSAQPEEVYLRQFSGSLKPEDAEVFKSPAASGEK
Sequence of DNA dC->dU-editing enzyme APOBEC-3G (Homo sapiens) (Q9HC16 whole entry, looked up): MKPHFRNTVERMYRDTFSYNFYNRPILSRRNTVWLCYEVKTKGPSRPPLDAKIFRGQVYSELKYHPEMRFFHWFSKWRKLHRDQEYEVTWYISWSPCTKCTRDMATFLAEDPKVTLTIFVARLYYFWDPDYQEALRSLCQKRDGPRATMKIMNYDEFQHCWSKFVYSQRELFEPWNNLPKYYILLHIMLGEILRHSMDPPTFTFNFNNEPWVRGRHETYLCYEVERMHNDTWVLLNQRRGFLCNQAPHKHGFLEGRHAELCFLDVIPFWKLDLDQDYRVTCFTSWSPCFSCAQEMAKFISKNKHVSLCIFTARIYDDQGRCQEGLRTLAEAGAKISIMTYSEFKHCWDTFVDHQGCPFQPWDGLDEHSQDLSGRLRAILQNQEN
Sequence of Thyrotropin-releasing hormone receptor (Homo sapiens) (P34981 whole entry, looked up): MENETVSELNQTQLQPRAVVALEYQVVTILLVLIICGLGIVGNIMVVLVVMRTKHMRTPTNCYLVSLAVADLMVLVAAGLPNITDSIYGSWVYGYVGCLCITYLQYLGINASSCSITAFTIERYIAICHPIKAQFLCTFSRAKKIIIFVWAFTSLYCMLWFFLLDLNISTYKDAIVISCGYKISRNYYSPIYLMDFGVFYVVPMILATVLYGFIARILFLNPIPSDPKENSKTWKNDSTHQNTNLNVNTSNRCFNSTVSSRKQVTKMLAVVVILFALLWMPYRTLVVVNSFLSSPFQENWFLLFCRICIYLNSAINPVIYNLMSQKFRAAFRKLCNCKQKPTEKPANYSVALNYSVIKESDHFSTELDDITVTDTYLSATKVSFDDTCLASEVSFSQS
Sequence of M-phase phosphoprotein 8 (Homo sapiens) (Q99549 whole entry, looked up): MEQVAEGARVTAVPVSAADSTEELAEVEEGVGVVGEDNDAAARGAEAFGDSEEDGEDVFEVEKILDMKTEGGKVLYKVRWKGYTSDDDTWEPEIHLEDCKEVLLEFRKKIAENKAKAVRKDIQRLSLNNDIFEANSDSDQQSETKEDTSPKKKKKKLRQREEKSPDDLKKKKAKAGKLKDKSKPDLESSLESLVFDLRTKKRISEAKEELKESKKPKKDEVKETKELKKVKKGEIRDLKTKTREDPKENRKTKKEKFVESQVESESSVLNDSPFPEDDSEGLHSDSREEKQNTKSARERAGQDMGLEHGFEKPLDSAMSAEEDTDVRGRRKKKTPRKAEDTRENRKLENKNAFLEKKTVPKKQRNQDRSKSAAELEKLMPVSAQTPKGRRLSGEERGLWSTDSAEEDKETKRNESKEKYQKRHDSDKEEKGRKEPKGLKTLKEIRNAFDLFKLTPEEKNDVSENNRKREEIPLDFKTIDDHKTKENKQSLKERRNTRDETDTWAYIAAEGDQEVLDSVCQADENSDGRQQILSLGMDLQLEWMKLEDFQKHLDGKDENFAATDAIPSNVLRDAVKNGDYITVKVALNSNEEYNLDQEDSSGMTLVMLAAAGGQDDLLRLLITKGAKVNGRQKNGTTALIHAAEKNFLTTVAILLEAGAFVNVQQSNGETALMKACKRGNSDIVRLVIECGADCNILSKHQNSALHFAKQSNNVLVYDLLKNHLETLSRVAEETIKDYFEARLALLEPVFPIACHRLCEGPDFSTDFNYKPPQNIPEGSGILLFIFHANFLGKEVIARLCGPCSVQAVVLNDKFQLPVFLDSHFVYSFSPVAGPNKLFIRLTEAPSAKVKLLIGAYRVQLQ
Sequence of Thyrotropin receptor (Homo sapiens) (P16473 whole entry, looked up): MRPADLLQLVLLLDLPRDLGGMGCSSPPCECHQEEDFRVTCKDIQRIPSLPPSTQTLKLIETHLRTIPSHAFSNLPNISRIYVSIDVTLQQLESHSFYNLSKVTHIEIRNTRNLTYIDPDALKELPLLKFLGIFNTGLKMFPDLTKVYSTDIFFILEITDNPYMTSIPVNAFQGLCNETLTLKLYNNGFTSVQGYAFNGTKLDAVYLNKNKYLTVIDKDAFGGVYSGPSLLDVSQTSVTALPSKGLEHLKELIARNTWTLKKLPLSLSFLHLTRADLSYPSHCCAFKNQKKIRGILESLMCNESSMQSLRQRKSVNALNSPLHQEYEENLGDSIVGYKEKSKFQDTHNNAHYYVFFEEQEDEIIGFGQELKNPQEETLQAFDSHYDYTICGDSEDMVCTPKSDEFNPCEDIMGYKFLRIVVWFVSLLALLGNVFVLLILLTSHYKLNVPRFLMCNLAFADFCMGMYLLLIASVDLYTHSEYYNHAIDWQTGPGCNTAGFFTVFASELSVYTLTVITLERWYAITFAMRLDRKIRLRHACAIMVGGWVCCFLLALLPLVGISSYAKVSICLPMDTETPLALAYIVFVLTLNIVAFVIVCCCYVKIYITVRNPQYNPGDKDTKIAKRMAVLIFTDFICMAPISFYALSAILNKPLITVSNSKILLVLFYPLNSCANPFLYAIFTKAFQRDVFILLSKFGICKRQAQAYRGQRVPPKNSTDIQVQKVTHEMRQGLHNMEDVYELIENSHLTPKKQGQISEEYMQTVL
Sequence of Voltage-gated inwardly rectifying potassium channel KCNH2 (Homo sapiens) (Q12809 whole entry, looked up): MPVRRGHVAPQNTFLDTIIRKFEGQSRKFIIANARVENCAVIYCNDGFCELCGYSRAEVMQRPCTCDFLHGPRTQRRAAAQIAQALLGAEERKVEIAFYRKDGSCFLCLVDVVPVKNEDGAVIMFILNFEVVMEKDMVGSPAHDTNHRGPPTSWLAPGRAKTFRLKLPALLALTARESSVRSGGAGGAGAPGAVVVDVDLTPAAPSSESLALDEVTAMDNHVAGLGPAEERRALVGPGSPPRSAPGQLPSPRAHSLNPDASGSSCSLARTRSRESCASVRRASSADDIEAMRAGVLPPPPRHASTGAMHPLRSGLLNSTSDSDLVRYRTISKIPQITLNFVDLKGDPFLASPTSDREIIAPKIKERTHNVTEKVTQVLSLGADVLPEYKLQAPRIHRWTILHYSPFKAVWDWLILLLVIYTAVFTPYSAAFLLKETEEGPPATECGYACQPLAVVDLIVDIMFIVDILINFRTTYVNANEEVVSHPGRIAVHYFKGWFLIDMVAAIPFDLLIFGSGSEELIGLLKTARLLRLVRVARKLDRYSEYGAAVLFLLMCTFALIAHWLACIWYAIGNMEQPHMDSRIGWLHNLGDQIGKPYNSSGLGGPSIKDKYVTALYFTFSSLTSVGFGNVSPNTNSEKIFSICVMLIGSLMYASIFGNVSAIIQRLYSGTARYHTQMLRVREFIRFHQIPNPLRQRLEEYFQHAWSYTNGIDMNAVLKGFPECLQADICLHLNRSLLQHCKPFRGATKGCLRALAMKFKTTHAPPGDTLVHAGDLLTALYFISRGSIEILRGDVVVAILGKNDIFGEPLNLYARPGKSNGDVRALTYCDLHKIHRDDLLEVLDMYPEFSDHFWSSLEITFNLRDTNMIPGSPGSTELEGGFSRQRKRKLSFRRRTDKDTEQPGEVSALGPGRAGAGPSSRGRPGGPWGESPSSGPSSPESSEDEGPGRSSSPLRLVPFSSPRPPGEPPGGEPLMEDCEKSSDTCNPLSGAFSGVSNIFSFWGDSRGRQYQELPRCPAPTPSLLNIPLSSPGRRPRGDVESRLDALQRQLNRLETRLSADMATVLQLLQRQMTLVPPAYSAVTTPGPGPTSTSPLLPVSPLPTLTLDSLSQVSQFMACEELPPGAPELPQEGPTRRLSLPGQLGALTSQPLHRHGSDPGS
Sequence of Ferritin light chain (Equus caballus) (P02791 2-175 limits assumed): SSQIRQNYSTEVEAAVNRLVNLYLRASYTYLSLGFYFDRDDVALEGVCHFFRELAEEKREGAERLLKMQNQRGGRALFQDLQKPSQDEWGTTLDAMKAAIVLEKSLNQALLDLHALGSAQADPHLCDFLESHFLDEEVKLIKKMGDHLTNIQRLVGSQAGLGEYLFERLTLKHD
Sequence of Galactokinase (Homo sapiens) (P51570 whole entry, looked up): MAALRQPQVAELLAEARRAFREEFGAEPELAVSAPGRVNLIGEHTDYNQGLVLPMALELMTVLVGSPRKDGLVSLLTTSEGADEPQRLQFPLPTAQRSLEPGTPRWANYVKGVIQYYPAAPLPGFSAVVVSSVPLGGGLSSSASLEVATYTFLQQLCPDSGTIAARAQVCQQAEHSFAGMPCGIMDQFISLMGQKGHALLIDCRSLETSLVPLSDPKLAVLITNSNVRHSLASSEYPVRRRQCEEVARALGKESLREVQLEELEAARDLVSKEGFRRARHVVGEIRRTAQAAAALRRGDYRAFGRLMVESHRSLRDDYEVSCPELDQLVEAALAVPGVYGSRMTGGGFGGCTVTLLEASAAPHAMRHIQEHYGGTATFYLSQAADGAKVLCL

Cc1cccc(C)c1NC(=O)C[N+](C)(C)C
inactive: Potency [1] | Potency [2] | Potency [3] | Potency [4] | Potency [5] | Potency [6] | Potency [7] | outcome [8] | outcome [9] | Potency [10] | Potency [11] | Potency [12] | Potency [13] | Potency [14] | outcome [15] | outcome [16] | activation [17] -0.0625% | outcome [18] | outcome [19] | Potency [20] | Potency [21] | Potency [22]
